{
  "source": "PubChem BioAssay",
  "key": {"[1]": {"test": "antimalarial activity against Dd2 strain (AID 2302;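 active means growth inhibition above 50% at the single 2 µM test dose, taken to imply half-maximal potency below 2 µM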;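 further: 0% = DMSO untreated growth and 100% = chloroquine plus artemisinin killed control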)", "settings": "P. falciparum Dd2 in RBCs, LDH growth readout, 72 h; at 2 µM; hits give high values"}, "[2]": {"test": "human hepatoma cell viability loss – ATP luminescence, cytotoxicity control for P. falciparum antimalarial project, primary screen (AID 2303;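 active means inhibition above 50%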;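 further: 0% = DMSO wells and 100% = digitonin-killed cells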)", "settings": "HepG2 viability, 24-48 h, at 10 µM, hits give high values"}, "[3]": {"molecular_target": "L-lactate dehydrogenase (Plasmodium falciparum (isolate CDC / Honduras)) (UniProt Q27743)", "sequence (Q27743 whole entry, looked up)": "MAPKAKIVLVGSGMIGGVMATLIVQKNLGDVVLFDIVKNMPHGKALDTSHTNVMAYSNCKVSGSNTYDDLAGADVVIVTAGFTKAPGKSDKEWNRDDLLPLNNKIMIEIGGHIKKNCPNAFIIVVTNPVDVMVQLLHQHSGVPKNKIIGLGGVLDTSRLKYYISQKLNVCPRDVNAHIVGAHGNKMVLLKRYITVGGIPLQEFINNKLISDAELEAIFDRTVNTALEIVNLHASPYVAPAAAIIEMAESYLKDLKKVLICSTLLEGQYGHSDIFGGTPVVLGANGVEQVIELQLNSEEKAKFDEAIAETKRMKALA", "test": "PfLDH activity inhibition – cell lysate, 3D7 strain, counter-screen for P. falciparum growth inhibition project (AID 2304);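 further: 0% = vehicle and 100% = reference inhibitor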", "settings": "P. falciparum 3D7 crude extract, LDH APAD/NBT absorbance; at 2 µM; hits give high values"}, "[4]": {"test": "inhibition of 3D7 malaria parasite growth – strain 3D7 (AID 2306);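 further: 0% = DMSO wells and 100% = chloroquine plus artemisinin control wells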", "settings": "P. falciparum 3D7 erythrocytic growth, LDH absorbance, 72 h; at 2 µM; hits give high values"}, "[5]": {"molecular_target": "Calcium-dependent protein kinase 1 (Plasmodium falciparum (isolate 3D7)) (UniProt P62344)", "sequence (P62344 whole entry, looked up)": "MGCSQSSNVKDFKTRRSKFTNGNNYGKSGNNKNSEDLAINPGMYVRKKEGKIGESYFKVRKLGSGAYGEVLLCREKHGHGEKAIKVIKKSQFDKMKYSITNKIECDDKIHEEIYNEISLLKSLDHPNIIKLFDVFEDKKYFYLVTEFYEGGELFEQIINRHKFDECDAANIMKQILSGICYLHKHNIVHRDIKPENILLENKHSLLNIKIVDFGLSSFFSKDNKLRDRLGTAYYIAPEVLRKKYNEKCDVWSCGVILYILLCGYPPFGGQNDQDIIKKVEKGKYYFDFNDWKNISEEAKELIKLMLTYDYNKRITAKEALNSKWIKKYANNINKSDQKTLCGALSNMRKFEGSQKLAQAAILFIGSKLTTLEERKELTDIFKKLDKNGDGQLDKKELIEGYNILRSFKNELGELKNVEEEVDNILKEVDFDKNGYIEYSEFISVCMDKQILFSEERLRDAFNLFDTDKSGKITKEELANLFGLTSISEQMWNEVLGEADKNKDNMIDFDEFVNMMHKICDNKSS", "test": "PfCDPK1 kinase inhibitors, biochemical, TCAMS library (AID 1159585; cut-off not given, nearly all actives have IC50 up to about 0.98 µM;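 further: inhibitors leave more ATP so luminescence rises with inhibition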)", "settings": "recombinant PfCDPK1, Kinase-Glo ATP depletion luminescence"}, "[6]": {"molecular_target": "Plasmodium falciparum protein kinase 6 (PK6, PF3D7_1337100) (UniProt Q8IDW1)", "sequence (Q8IDW1 1-305)": "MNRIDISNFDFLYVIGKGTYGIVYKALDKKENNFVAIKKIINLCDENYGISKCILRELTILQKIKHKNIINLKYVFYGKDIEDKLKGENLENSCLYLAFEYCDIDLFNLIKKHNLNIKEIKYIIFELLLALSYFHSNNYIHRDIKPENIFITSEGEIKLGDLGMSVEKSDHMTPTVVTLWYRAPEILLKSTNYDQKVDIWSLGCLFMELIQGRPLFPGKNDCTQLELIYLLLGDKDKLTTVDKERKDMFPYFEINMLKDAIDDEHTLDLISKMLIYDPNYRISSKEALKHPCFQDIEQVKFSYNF", "test": "PfPK6 kinase inhibitors, biochemical, TCAMS library (AID 1159586)", "settings": "recombinant PfPK6, Kinase-Glo ATP depletion luminescence"}, "[7]": {"molecular_target": "Protein kinase 7 (PK7), Plasmodium falciparum 3D7 (PF3D7_0213400) (UniProt Q7YTF7)", "sequence (Q7YTF7 1-343)": "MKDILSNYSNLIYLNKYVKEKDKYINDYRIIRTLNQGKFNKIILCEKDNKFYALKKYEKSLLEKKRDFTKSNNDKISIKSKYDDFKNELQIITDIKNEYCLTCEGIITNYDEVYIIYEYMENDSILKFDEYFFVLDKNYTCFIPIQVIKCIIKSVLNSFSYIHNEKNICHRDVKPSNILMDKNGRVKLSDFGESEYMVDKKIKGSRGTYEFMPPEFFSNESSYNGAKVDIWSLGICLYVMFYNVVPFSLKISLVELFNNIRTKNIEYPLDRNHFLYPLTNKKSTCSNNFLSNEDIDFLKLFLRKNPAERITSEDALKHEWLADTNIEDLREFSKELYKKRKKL", "test": "inhibition of Plasmodium PK7 catalytic activity – biochemical, TCAMS antimalarial set, Kinase-Glo luminescence (AID 1159587)", "settings": "recombinant PfPK7, Kinase-Glo ATP depletion luminescence"}, "[8]": {"molecular_target": "Calcium-dependent protein kinase 4 (Plasmodium falciparum (isolate 3D7)) (UniProt Q8IBS5)", "sequence (Q8IBS5 whole entry, looked up)": "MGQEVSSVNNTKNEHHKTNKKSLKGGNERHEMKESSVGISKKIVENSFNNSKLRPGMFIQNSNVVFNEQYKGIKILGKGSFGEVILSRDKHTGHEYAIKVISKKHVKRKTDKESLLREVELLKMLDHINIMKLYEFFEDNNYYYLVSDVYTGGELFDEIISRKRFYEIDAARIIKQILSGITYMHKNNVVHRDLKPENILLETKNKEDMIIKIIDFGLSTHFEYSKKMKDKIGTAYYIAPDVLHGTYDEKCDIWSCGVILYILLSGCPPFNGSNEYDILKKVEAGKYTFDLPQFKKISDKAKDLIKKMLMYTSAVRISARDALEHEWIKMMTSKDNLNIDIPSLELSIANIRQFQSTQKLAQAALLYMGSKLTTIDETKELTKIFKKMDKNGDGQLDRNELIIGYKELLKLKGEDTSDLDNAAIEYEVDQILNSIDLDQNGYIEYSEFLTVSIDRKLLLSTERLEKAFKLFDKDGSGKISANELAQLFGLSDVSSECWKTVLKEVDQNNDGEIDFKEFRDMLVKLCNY", "test": "PfCDPK4 kinase inhibitors, biochemical, TCAMS library (AID 1159588; cut-off not given, nearly all actives have IC50 up to about 0.91 µM)", "settings": "recombinant PfCDPK4, Kinase-Glo ATP depletion luminescence"}},
  "note": "For some of these results: Entries with a potency or affinity are not part of this list. Calls of active or inactive are those of the source. Unless noted, how the calls were made is not given here.",
  "data": [
    {"smiles": "Cc1nnc(N2C(=N)SC(=Cc3ccc(-c4ccc(OC(F)(F)F)cc4)o3)C2=O)s1", "values": [
      {"measurement": "growth inhibition", "setting": "[1]", "result": "58% (active)"},
      {"measurement": "inhibition", "setting": "[2]", "result": "37% (inactive)"},
      {"measurement": "inhibition", "setting": "[3]", "result": "-7% (inactive)"},
      {"measurement": "growth inhibition", "setting": "[4]", "result": "85% (active)"},
      {"measurement": "outcome", "setting": "[5]", "result": "inactive"},
      {"measurement": "outcome", "setting": "[6]", "result": "inactive"},
      {"measurement": "outcome", "setting": "[7]", "result": "inactive"},
      {"measurement": "outcome", "setting": "[8]", "result": "inactive"}
    ]},
    {"smiles": "COc1cccc(CNC(=O)c2cc(CNCc3ccccc3)ccc2-c2cccc(CNCc3ccc(-c4ccccc4)cc3)c2)c1", "values": [
      {"measurement": "growth inhibition", "setting": "[1]", "result": "15% (inactive)"},
      {"measurement": "inhibition", "setting": "[2]", "result": "22% (inactive)"},
      {"measurement": "inhibition", "setting": "[3]", "result": "8% (inactive)"},
      {"measurement": "growth inhibition", "setting": "[4]", "result": "95% (active)"},
      {"measurement": "outcome", "setting": "[5]", "result": "inactive"},
      {"measurement": "outcome", "setting": "[6]", "result": "inactive"},
      {"measurement": "outcome", "setting": "[7]", "result": "inactive"},
      {"measurement": "outcome", "setting": "[8]", "result": "inactive"}
    ]},
    {"smiles": "CN(C)c1cccc2c1nc(-c1ccc3c(c1)CCO3)n2CCNCc1ccccc1", "values": [
      {"measurement": "growth inhibition", "setting": "[1]", "result": "85% (active)"},
      {"measurement": "inhibition", "setting": "[2]", "result": "6% (inactive)"},
      {"measurement": "inhibition", "setting": "[3]", "result": "0% (inactive)"},
      {"measurement": "growth inhibition", "setting": "[4]", "result": "99% (active)"},
      {"measurement": "outcome", "setting": "[5]", "result": "inactive"},
      {"measurement": "outcome", "setting": "[6]", "result": "inactive"},
      {"measurement": "outcome", "setting": "[7]", "result": "inactive"},
      {"measurement": "outcome", "setting": "[8]", "result": "inactive"}
    ]},
    {"smiles": "CN(CCCCCNC(=O)/C=C/c1ccc(Cl)c(Cl)c1)CCc1c[nH]c2ccccc12", "values": [
      {"measurement": "growth inhibition", "setting": "[1]", "result": "18% (inactive)"},
      {"measurement": "inhibition", "setting": "[2]", "result": "40% (inactive)"},
      {"measurement": "inhibition", "setting": "[3]", "result": "2% (inactive)"},
      {"measurement": "growth inhibition", "setting": "[4]", "result": "91% (active)"},
      {"measurement": "outcome", "setting": "[5]", "result": "inactive"},
      {"measurement": "outcome", "setting": "[6]", "result": "inactive"},
      {"measurement": "outcome", "setting": "[7]", "result": "inactive"},
      {"measurement": "outcome", "setting": "[8]", "result": "inactive"}
    ]},
    {"smiles": "CCOc1ccc(-c2nonc2NC(=O)c2cccc(Cl)c2)cc1OCC", "values": [
      {"measurement": "growth inhibition", "setting": "[1]", "result": "99% (active)"},
      {"measurement": "inhibition", "setting": "[2]", "result": "-5% (inactive)"},
      {"measurement": "inhibition", "setting": "[3]", "result": "-8% (inactive)"},
      {"measurement": "growth inhibition", "setting": "[4]", "result": "100% (active)"},
      {"measurement": "outcome", "setting": "[5]", "result": "inactive"},
      {"measurement": "outcome", "setting": "[6]", "result": "inactive"},
      {"measurement": "outcome", "setting": "[7]", "result": "inactive"},
      {"measurement": "outcome", "setting": "[8]", "result": "inactive"}
    ]}
  ]
}
